In the supplement of paper PMC5919970:
Counter-ions that a name gives are not always drawn. In all, about 2,000 compounds were measured (“fractional viability relative to vehicle”: median about 0.91, lowest 2% from about 0.045 on). What follows is part of a selection rich in the lowest values, with near analogues and random picks from the rest.

System: TYKNU
Assay: fractional viability relative to vehicle; TYKNU is a high-grade serous ovarian cancer line; higher = less growth inhibition
Details: 72 h
Summary of the method: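 TYKNU control cells or lentiCRISPRv2 knockout derivatives were seeded at 500 cells per well into drug-stamped 384-well plates holding a ~2100-compound library at 2 or 10 μM, in duplicate. Cells were grown at 37 °C in 5% CO2 in RPMI 1640 with 10% FBS, and drug treatment lasted 72 h. Viability was read by Cell Titer Glo luminescence. Duplicate treatment wells were averaged and normalised to duplicate control wells from the same plate position.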

[1] = 2uM, genotype: DNM1L knockout (sgDNM1L #1)
[2] = 2uM, genotype: sgCTRLA1 (non-targeting control)
[3] = 10uM, genotype: DNM1L knockout (sgDNM1L #1)
[4] = 10uM, genotype: sgCTRLA1 (non-targeting control)

Row | SMILES | fractional viability [1] | fractional viability [2] | fractional viability [3] | fractional viability [4]
1 | Cn1cc(-c2ccc(F)c(C(F)(F)F)c2)nc1C1CCN(c2ncnc3[nH]ncc23)CC1 | 0.735 | 0.848 | 0.331 | 0.583
2 | O=C(NS(=O)(=O)c1ccc(Br)s1)c1ccc(Cl)cc1Cl [Tasisulam] | 0.84 | 0.973 | 0.503 | 0.726
3 | C[C@H]1COC2=C1C(=O)C(=O)c1c2ccc2c1CCCC2(C)C [Cryptotanshinone] | 0.306 | 0.399 | 0.0756 | 0.132
4 | CNC(=C[N+](=O)[O-])NCCSCc1ccc(CN(C)C)o1 [Ranitidine] | 0.91 | 1.04 | 0.719 | 0.999
5 | OC(CNCC(O)C1CCc2cc(F)ccc2O1)C1CCc2cc(F)ccc2O1 (centres undefined) [Nebivolol] | 0.798 | 0.981 | 0.276 | 0.606
6 | CCN(CC)CCCC(C)Nc1nc(C)cc(Nc2ccc3nc(C)cc(N)c3c2)n1 (centres undefined) | 0.927 | 0.862 | 0.802 | 0.667
7 | CCN(CC)CCCC(C)Nc1c2ccc(Cl)cc2nc2ccc(OC)cc12 (centres undefined) [Quinacrine 2HCl] | 0.491 | 0.536 | 0.0312 | 0.0211
8 | CNCc1ccc(-c2cc(-c3nc(-c4ccc(S(=O)(=O)C(C)C)cc4)cnc3N)on2)cc1 | 0.919 | 1.19 | 0.902 | 1.1
9 | C[N+](C)(C)CCO.[Cl-] [Choline Chloride] | 0.782 | 1.05 | 0.777 | 0.905
10 | Cc1ccc(C(=O)N(CCCN)[C@@H](c2nc3cc(Cl)ccc3c(=O)n2Cc2ccccc2)C(C)C)cc1 | 0.325 | 0.437 | 0.107 | 0.105
11 | C#CC[C@H](c1nc2cc(Cl)ccc2c(=O)n1Nc1ccccc1)N(CCCN)C(=O)c1cccc(Cl)c1F | 0.249 | 0.25 | 0.0262 | 0.0115
12 | OC1(c2ccc(Cl)c(C(F)(F)F)c2)CCN(CCCC(c2ccc(F)cc2)c2ccc(F)cc2)CC1 [Penfluridol] | 0.601 | 0.806 | 0.0479 | 0.065
13 | NC(=O)[C@@H](CCC(F)(F)F)N(Cc1ccc(-c2ncon2)cc1F)S(=O)(=O)c1ccc(Cl)cc1 | 0.818 | 1.04 | 0.638 | 0.822
14 | C1=N/C2=N/c3ccc(OCCN4CCCC4)c(c3)COC/C=C/COCc3cccc(c3)C(=C1)N2 [Pacritinib (SB1518)] | 0.128 | 0.169 | 0.0312 | 0.029
15 | O=C(O)CCNc1cc(N2CCc3ccccc3CC2)nc(-c2ccccn2)n1 | 0.937 | 1.07 | 0.854 | 0.738
16 | CC1(C)CC[C@]2(NC(=O)C(C)(F)F)CC[C@]3(C)[C@H](C(=O)C=C4[C@@]5(C)C=C(C#N)C(=O)C(C)(C)[C@@H]5CC[C@]43C)[C@@H]2C1 [Omaveloxolone (RTA-408)] | 0.0849 | 0.0407 | 0.0223 | 0.00825
17 | CC(C)C[C@H](NC(=O)CNC(=O)c1cc(Cl)ccc1Cl)B(O)O | 0.122 | 0.107 | 0.0888 | 0.0714
18 | CC(C)NCCCn1c(Sc2cc3c(cc2I)OCO3)nc2c(N)ncnc21 | 0.207 | 0.177 | 0.233 | 0.123
19 | Nc1[nH]nc2nnc(-c3c(-c4ccccc4)nn4ccccc34)cc12 | 0.851 | 1.01 | 1.04 | 0.887
20 | Clc1cccc(CN=C2Nc3ccccc3NC23CCNCC3)c1 [Liproxstatin-1] | 0.75 | 0.957 | 0.646 | 0.651
21 | CN(C)CC[C@H](CSc1ccccc1)Nc1ccc(S(=O)(=O)NC(=O)c2ccc(N3CCN(Cc4ccccc4-c4ccc(Cl)cc4)CC3)cc2)cc1[N+](=O)[O-] | 0.917 | 0.97 | 0.544 | 0.956

Row | SMILES | fractional viability [1] | fractional viability [2] | fractional viability [3] | fractional viability [4]
22 | CCC[C@H](NC(=O)/C(C#N)=C/c1cccc(Br)n1)c1ccccc1 [Degrasyn (WP1130)] | 0.0738 | 0.0639 | 0.0286 | 0.026
23 | C[C@H](NC(=O)/C(C#N)=C/c1cccc(Br)n1)c1ccccc1 | 0.9 | 0.999 | 0.0615 | 0.0707
24 | N#C/C(=C\c1ccc(O)c(O)c1)C(=O)NCc1ccccc1 [AG-490 (Tyrphostin B42)] | 0.921 | 1.01 | 0.84 | 0.99
25 | O=C(Nc1cccc(Cl)c1)Nc1ncc(CCNc2ncnc3ccsc23)s1 [SNS-314 Mesylate] | 0.705 | 0.722 | 0.644 | 0.404
26 | O=C(c1cncc(Br)c1)N1CCC(N2CCCC2)CC1 | 0.816 | 0.901 | 0.828 | 0.765
27 | O=C(c1ccc(Nc2nccc(-c3cc4ccccc4s3)n2)cc1)N1CCC(N2CCCC2)CC1 [IKK-16 (IKK Inhibitor VII)] | 0.942 | 0.839 | 0.0381 | 0.0277
28 | O=C(c1ccc(C(=O)N2CCC(N3CCCC3)CC2)c(Nc2ccccc2)c1)N1CCC(N2CCCC2)CC1 | 0.857 | 1 | 0.708 | 0.973
29 | NC[C@H](O)c1ccc(O)c(O)c1 [Noradrenaline bitartrate monohydrate] | 0.847 | 0.96 | 0.592 | 0.84
30 | O=C(/C=C/C=C/c1ccc2c(c1)OCO2)N1CCCCC1 [Piperine] | 0.998 | 1.08 | 0.915 | 1.03
31 | O=C(O)Cc1ccccc1Nc1c(Cl)cccc1Cl [Diclofenac Diethylamine] | 1 | 1.03 | 0.893 | 1.14
32 | O=C(O)Cc1ccccc1Nc1c(Cl)cccc1Cl [Diclofenac Sodium] | 1.12 | 0.938 | 0.917 | 0.967
33 | O=C(O)Cc1ccccc1Nc1c(Cl)cccc1Cl [Diclofenac Potassium] | 1.17 | 1.13 | 0.876 | 1.07
34 | CN(C)c1ccc(-c2nc3ncc(Cl)c(N4CCN(CC(=O)Nc5nccs5)CC4)c3[nH]2)cc1 | 1.15 | 0.937 | 0.395 | 0.714
35 | O=C1c2c(O)cc(O)cc2OC(c2ccc(O)c(O)c2)C1O (centres undefined) [Taxifolin (Dihydroquercetin)] | 1.04 | 1.15 | 0.951 | 1.06
36 | COc1ccc(-c2cc3c(C)nc(N)nc3n([C@H]3CC[C@H](OCCO)CC3)c2=O)cn1 | 0.141 | 0.165 | 0.0585 | 0.0406
37 | COc1cccc(-c2cc(F)ccc2C2Cc3nc(N)nc(C)c3C(=O)N2)n1 (centres undefined) | 0.241 | 0.191 | 0.227 | 0.201
38 | CCN1C[C@H](C)n2c(c(O)c3c(=O)n(Cc4ccc(F)c(Cl)c4)nc(C(=O)NC)c32)C1=O | 1.07 | 1.2 | 0.793 | 1.12
39 | N[C@H]1CC[C@H](N[C@@H]2C[C@H]2c2ccccc2)CC1 | 0.777 | 0.909 | 0.758 | 0.712
40 | Cc1cc(OCc2nnc(SC3CCCC3)n2-c2cccnc2)ccc1-c1ccc(S(C)(=O)=O)cc1 | 0.545 | 0.46 | 0.0437 | 0.0922
41 | CC(C)[C@H](O)C(=O)N[C@@H](C)C(=O)N[C@@H]1C(=O)N(C)CCc2ccccc21 | 1.04 | 1.25 | 0.949 | 1.15
42 | Cc1ccc(S(=O)(=O)c2ccc([N+](=O)[O-])o2)cc1 | 0.0323 | 0.012 | 0.0126 | 0.00867

Row | SMILES | fractional viability [1] | fractional viability [2] | fractional viability [3] | fractional viability [4]
43 | NC(=O)c1ccc(-c2nc(-c3ccccn3)c(-c3ccc4c(c3)OCO4)[nH]2)cc1 | 1.32 | 1.08 | 1.16 | 0.957
44 | COc1ccccc1OCC(O)COC(N)=O (centres undefined) [Methocarbamol] | 1.02 | 1.16 | 0.9 | 1
45 | O=C(NC[C@H](O)CO)c1ccncc1Nc1ccc(I)cc1F | 0.333 | 0.318 | 0.212 | 0.205
46 | CCCSc1nc(N[C@@H]2C[C@H]2c2ccc(F)c(F)c2)c2nnn([C@@H]3C[C@H](OCCO)[C@@H](O)[C@H]3O)c2n1 [Ticagrelor] | 0.944 | 1.12 | 0.492 | 0.903
47 | CCN(CC)C(=S)SSC(=S)N(CC)CC [Disulfiram] | 0.456 | 0.291 | 0.0708 | 0.0241
48 | CC(=O)N1c2ccc(-c3ccc(C(=O)O)cc3)cc2[C@H](Nc2ccc(Cl)cc2)C[C@@H]1C | 0.281 | 0.395 | 0.237 | 0.208
49 | CNCc1ccc(C)c(NC(=O)c2ccc(Nc3nc(-c4ccccc4)c4ccccc4n3)cc2)c1 | 0.752 | 1.03 | 0.0487 | 0.0706
50 | CC(=O)Nc1ccc(C(=O)Nc2ccccc2N)cc1 [CI994 (Tacedinaline)] | 0.966 | 0.965 | 0.456 | 0.675
51 | Cc1cc(Nc2ccc(NC(=O)c3ccc(Nc4ccnc5ccccc45)cc3)cc2)nc(N)n1 | 0.0197 | 0.0121 | 0.0121 | 0.00969
52 | COc1cc(OC)c2c(=O)[nH]c(-c3cc(C)c(OCCO)c(C)c3)nc2c1 | 1.15 | 1.12 | 0.973 | 1.03
53 | CN(C)CCNC(=O)c1cccn2c(=O)c3cc4ccccc4cc3nc12 | 0.389 | 0.417 | 0.107 | 0.0609
54 | Cc1cnc(Nc2ccc(N3CCN(C)CC3)cc2)nc1Nc1cccc(S(=O)(=O)NC(C)(C)C)c1 | 0.363 | 0.472 | 0.0682 | 0.0804
55 | C=CC(=O)Nc1cccc(Nc2nc(Nc3ccc(OCCOC)cc3)ncc2F)c1 | 0.626 | 0.721 | 0.273 | 0.297
56 | Cc1cnc(Nc2ccc(OCCN3CCCC3)cc2)nc1Nc1cccc(S(=O)(=O)NC(C)(C)C)c1 | 0.352 | 0.378 | 0.0362 | 0.0573
57 | Cc1nc(Nc2cnn(C3CCNCC3)c2)nc2c1N(C)C(=O)c1cc3ccccc3cc1N2C | 0.723 | 0.802 | 0.376 | 0.51
58 | CCN(CC)CCOc1ccc(C(=C(Cl)c2ccccc2)c2ccccc2)cc1 [Clomifene citrate] | 0.751 | 1.08 | 0.178 | 0.479
59 | O=S(=O)(NCCSSCCNS(=O)(=O)c1cc(Cl)ccc1Cl)c1cc(Cl)ccc1Cl | 0.891 | 0.899 | 0.197 | 0.43
60 | CN1CCN(Cc2ccc(Nc3ncc(Cl)c(Nc4ccccc4S(=O)(=O)N(C)C)n3)cc2)CC1 | 0.22 | 0.229 | 0.234 | 0.18
61 | Cc1cc(Nc2ncc(Cl)c(Nc3ccccc3S(=O)(=O)C(C)C)n2)c(OC(C)C)cc1C1CCNCC1 | 0.612 | 0.403 | 0.026 | 0.0128
